Test results taken from PubChem BioAssay AID1259374 (The Scripps Research Institute Molecular Screening Center, 2018).
The campaign covered roughly 650,000 compounds. About 5,900 (0.91%) were called active. This excerpt belongs to a sample that is enriched for actives. A number with no mark means an inactive call. No stated cut-off is given here; in the data, active means inhibition above about 50%; inactive means the rest.

These molecules were tested against Microphthalmia-associated transcription factor (Homo sapiens) (UniProt O75030) (assay: MITF inhibitors, primary screen, biochemical, AlphaScreen, human (AID 1259374;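 further: 0% = vehicle wells with protein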)). Conditions: AlphaScreen MITF homodimerization, bead proximity signal; at 2.6 µM; stronger effect = higher value.
Sequence of Microphthalmia-associated transcription factor (Homo sapiens) (O75030 whole entry, looked up): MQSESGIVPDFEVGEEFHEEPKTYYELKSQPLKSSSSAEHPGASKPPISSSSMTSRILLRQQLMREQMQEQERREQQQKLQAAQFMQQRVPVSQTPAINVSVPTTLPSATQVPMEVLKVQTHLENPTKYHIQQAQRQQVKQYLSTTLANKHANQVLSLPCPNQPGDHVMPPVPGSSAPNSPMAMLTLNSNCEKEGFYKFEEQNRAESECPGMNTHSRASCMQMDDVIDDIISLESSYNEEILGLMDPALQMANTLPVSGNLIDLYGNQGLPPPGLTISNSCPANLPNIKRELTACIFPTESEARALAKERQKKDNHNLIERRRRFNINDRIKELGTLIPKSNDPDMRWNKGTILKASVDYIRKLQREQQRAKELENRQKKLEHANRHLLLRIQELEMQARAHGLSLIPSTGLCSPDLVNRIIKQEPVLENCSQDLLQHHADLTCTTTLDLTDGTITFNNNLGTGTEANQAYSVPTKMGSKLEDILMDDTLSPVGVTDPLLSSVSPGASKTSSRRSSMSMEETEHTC

SMILES | inhibition
Cc1ccc(CN2CCOCC2)c(C)c1 | -2.63%
CC/C(C)=N\NC(=O)CCC(=O)Nc1ccccc1 | 7.54%
CC1CCN(S(=O)(=O)c2ccc(Cl)c(C(=O)Nc3ccccc3[N+](=O)[O-])c2)CC1 | 51% (active)
Cc1ccc(OCCOCCN2CCN(C)CC2)c(Br)c1 | 42.5%
O=C(Cn1c(=O)n(Cc2ccc3c(c2)OCO3)c(=O)c2ncccc21)N1CCc2ccccc21 | 3.95%
O=[N+]([O-])c1ccccc1CN1CCN(Cc2cccnc2)CC1 | 61.9% (active)
CN(C)CCN1C(=O)C(=O)/C(=C(\O)c2ccc(S(=O)(=O)N(C)C)cc2)C1c1ccc(C(C)(C)C)cc1 (configuration not stated) | 13.9%
CCOc1cc(/C=N/NC(=O)CC(=O)NCC(C)C)ccc1O | 14.6%
Fc1ccc(CN2CCN(C3CCCC3)CC2)cc1 | 57.1% (active)
O=C(COc1ccc2c3c(c(=O)oc2c1)CCC3)Nc1cccc2ncccc12 | 2.18%
O=S(=O)(/C=C/c1ccccc1)N1CCN(CCc2ccncc2)CC1 | 3.78%
COc1ccc(NC(=O)c2cc(C3CC3)on2)cc1 | -14%
c1ccc(-c2cc(NCCCn3ccnc3)nc(-c3ccccn3)n2)nc1 | 115% (active)
Cn1c(C(=O)O)c(CC(=O)NCc2ccc(F)cc2)c2ccccc21 | 63.1% (active)
CC(=O)c1cccc(N2C(=O)c3cccnc3C2=O)c1 | 50.6% (active)
Cc1ccc(C(NC(=O)Cc2ccccc2)c2ccc3cccnc3c2O)cc1 (configuration not stated) | 3.27%
O=C(c1ccc(NC(=S)NCc2ccc(F)cc2)cc1)N1CCCC1 | 22.4%
COc1ccc(CN2CCCC(C(=O)N3CCCCC3)C2)cc1 (configuration not stated) | 57.8% (active)
CN(CCC(=O)Nc1cccc(F)c1)Cc1ccccc1 | -7.29%
COC(=O)Cn1cc(-c2ccc([N+](=O)[O-])cc2)nc1SCC(=O)NC(C)(C)C | -1.03%
Oc1c(CN2CCN(c3cccc(Cl)c3)CC2)cc(Br)c2cccnc12 | -1.04%
O=C(CSc1cn(Cc2cccc(F)c2)c2ccccc12)Nc1ccccc1 | -4.78%
O=C(Nc1cccc(O)c1)c1ccc2c(c1)C(=O)N(Cc1cccnc1)C2=O | -1.4%
COc1ccc(C2=N/C(=C\c3ccco3)C(=O)O2)cc1OC | 14.6%
O=C(CSc1ccccc1)Nc1nc(-c2ccccn2)cs1 | 0.84%

SMILES | inhibition
COc1ccc(C(=O)N/C(=C\c2cccc([N+](=O)[O-])c2)C(=O)NC(CC(C)C)C(=O)O)cc1 (configuration not stated) | -8.1%
CCOC(=O)C(C)Oc1cccc2c(=O)n(CC(=O)Nc3ccc(C)c(Cl)c3)ccc12 (configuration not stated) | -3.54%
CCc1nc2sc(C(c3ccc(F)cc3)N3CCCC3)c(O)n2n1 (configuration not stated) | -1.32%
Cc1ccc(C2SCC(=O)N2c2ccc(C)cc2)cc1 (configuration not stated) | 7.57%
Cc1ccc(NC(=O)CSCC(=O)Nc2ccccc2F)cc1C | 4.24%
Cc1ccc(S(=O)(=O)N(CCC(=O)NCC2CCCO2)Cc2c(Cl)cccc2Cl)cc1 (configuration not stated) | -0.49%
CC1CN(Cc2ccc3ccccc3c2)CC(C)O1 (configuration not stated) | 1.44%
Oc1c(CN2CCOCC2)ccc(CN2CCOCC2)c1O | 52% (active)
O=C1NC2(CCCCC2)N(C(=O)c2ccc(Cl)cc2)C2=C1CCCC2 | 9.62%
Cc1ccc(OCC(=O)N/N=C/c2cc(C)ccc2O)cc1 | 15.3%
CCCS(=O)(=O)N1CCN(C(=O)c2cccs2)CC1 | 16.3%
CCOc1ccccc1CN1CCN(Cc2cccnc2)CC1CCO (configuration not stated) | 8.25%
CCOc1ccc(-c2cc(N)n(S(=O)(=O)c3ccc(C)cc3)n2)cc1 | -6.9%
Cc1ccc(Cl)c(OCCCCN2CCNCC2)c1 | 41.9%
CC(=O)Oc1cccc(N2C(=O)c3cccnc3C2=O)c1 | 38.1%
COc1ccc(CN2CCN(C(=O)c3ccc(F)cc3)CC2)cc1OC | 6.68%
Clc1ccccc1/C=N/Nc1nccnc1Cl | -4.68%
COc1ccc(OCCOCCOc2ccc([N+](=O)[O-])cc2Cl)cc1 | 3.66%
CCCS(=O)(=O)N1CCN(Cc2cccc(Cl)c2)CC1 | 54.8% (active)
CN(c1ccccc1)S(=O)(=O)c1ccc(C(=O)N2CCc3ccccc32)cc1 | -6.36%
Nc1cccc(-c2ccc(C(=O)Nc3ccc(N4CCOCC4)cc3)s2)c1 | 13.4%
CCN(CC)CCN1CCN(c2ncc(-c3ccccc3)n3ccnc23)CC1 | 8.61%
CC(C)CC(=O)N1CCc2ccccc21 | 5.19%
c1ccc(CCCCNc2nccc(Nc3ccncn3)n2)cc1 | 61.3% (active)
Cc1ccc(OCCCCNCCN2CCOCC2)c(Br)c1 | 65.7% (active)

SMILES | inhibition
Clc1ccc(CN2CCOCC2)c(Cl)c1 | 43.8%
COc1cc(OC)c(OC)cc1CN1CCN(C(=O)c2ccccc2F)CC1 | 17.8%
Cc1cc(NC(=O)c2ccco2)ncc1NC(=O)c1cnccn1 | 6.96%
Cc1cccc(OCCN2CCNCC2)c1C | 73.1% (active)
COc1ccc(OCCn2ccnc2C)cc1 | 57.2% (active)
O=C(Nc1nc2ccccc2s1)C(Cc1ccccc1)N1C(=O)c2ccccc2C1=O (configuration not stated) | -3.65%
O=C(CSc1cccc[n+]1[O-])Nc1nc2ccccc2s1 | 14.6%
O=c1c2ccccc2ncn1CCCCOc1ccccc1F | 52.4% (active)
CCCCNc1ncnc2c1[nH]c1ccc(F)cc12 | 18%
COC(=O)c1sc2ccccc2c1NC(=O)c1ccc2c(c1)OCCO2 | 4.39%
CCNCc1ccc(OCC(=O)Nc2ccc(OC)cc2)c(OC)c1 | -12.6%
O=c1[nH]nc(SCc2cn3cc(Cl)ccc3n2)c(=O)[nH]1 | -5.72%
Cc1cc(Br)ccc1OCCN1CCNCC1 | 36.3%
Cc1cc(C)c(NC(=O)CNC(C)(C)C)c(C)c1 | -3.53%
CC(=O)Nc1cccc(NC(=O)CSc2nc(C(C)(C)C)nc3ccccc23)c1 | 16.8%
CCOC(=O)c1c(NC(=O)C(C)Sc2nnc(CNC(=O)c3ccc(C)c([N+](=O)[O-])c3)n2CCc2ccccc2)sc2c1CCC2 (configuration not stated) | -9.22%
CCCN1CCc2nc(NC(=O)COc3ccc(Cl)cc3Cl)sc2C1 | 4.61%
Cc1ccc(-c2noc(CN(C(C)C)S(=O)(=O)c3ccc(F)cc3)n2)cc1 | -1.65%
COc1ccc(-c2ncc(C)c(NC3CCN(Cc4ccccc4)CC3)n2)cc1 | 9.68%
COc1ccc(C(CNCc2cc(=O)oc3cc4c(cc23)CCC4)N2CCOCC2)cc1 (configuration not stated) | 85.3% (active)
CCC1CCCCN1Cc1c(O)ccc2c(=O)c(Oc3ccc(OC)cc3)c(C(F)(F)F)oc12 (configuration not stated) | -1.92%
COC(=O)Oc1c([N+](=O)[O-])cc2oc(=O)sc2c1[N+](=O)[O-] | 59.1% (active)
OC1(Cc2ccccc2)CCN(Cc2ccncc2)CC1 | 1.54%
CCOc1ccc(CN2CCN(Cc3ccc(OC)c(OCC)c3)CC2)cc1 | 9.84%
Cc1nnc(N2CCC(Cc3ccccc3)CC2)c2ccccc12 | 66.8% (active)

SMILES | inhibition
COc1cc(/C=C2/SC(=S)N(C(CCSC)C(=O)O)C2=O)ccc1O (configuration not stated) | 15.5%
CN(c1ccccc1)C(C(=O)Nc1ccc2c(c1)OCCO2)c1ccccc1 (configuration not stated) | 17.5%
Cc1ccc(Cl)c2sc(=NC(=O)CN3C(=O)c4ccccc4C3=O)n(C)c12 | 14.4%
N#Cc1c(/N=C/c2ccccc2OCC(=O)O)sc2c1CCCC2 | 2%
COc1ccc(C(=O)N2CCN(Cc3cccc(OC)c3OC)CC2)cc1OC | 44.2%
O=C(N/N=C/c1cc(Br)ccc1O)c1cc(-c2cccs2)[nH]n1 | 17.6%
COc1ccc(C(=O)N2CCCCO2)cc1OC1CCN(C(C)=O)CC1 | 2.51%
c1ccc(OCCCCn2nnc(-c3ccncc3)n2)cc1 | 10.3%
O=c1oc(-c2cccc3ncccc23)nn1Cc1cccnc1 | -6.6%
CCCc1[nH]n(-c2ccc(F)cc2)c(=O)c1CNN1CCOCC1 | -2.83%
O=S(=O)(c1ccc(F)cc1)N1CCN(Cc2ccccc2C(F)(F)F)CC1 | 59.6% (active)
Cc1ccc(NC(=O)Cn2ccsc2=N)cc1F | 6.14%
CC(c1ccccn1)N(CCN(C)C)C(=S)Nc1ccccc1F (configuration not stated) | 58% (active)
S=c1[nH]nc(COc2cccc(Br)c2)n1-c1ccccc1 | 4.84%
COc1ccc(NC(=O)Cn2nnc(C(=O)Nc3cc(Cl)ccc3OC)c2N)cc1 | -3.11%
O=c1c2ccccc2nc(/C=C\c2ccc(F)c(F)c2)n1-c1ccc(Cl)cc1[N+](=O)[O-] | 1.53%
O=C(Nc1cccc(NC(=O)c2ccc(S(=O)(=O)N3CCOCC3)cc2)c1)c1ccc(S(=O)(=O)N2CCOCC2)cc1 | -11.6%
Cc1ccc(C(C)C)c(OCC#CCN2CCNCC2)c1 | 77.2% (active)
CC(C)NC(=O)Nc1ccc(CN2CCN(C)CC2)cc1 | -5.21%
CCN1CCN(Cc2c(O)ccc3c2O/C(=C\c2cc(OC)ccc2OC)C3=O)CC1 | -14.3%
COc1cccc(/C=C(\C#N)c2nc3ccccc3[nH]2)c1OCc1ccc(Cl)cc1Cl | 52.7% (active)
CN(C)c1cccc(Nc2nccn3c(-c4cccc(Cl)c4)cnc23)c1 | -23.8%
